Measurements taken from PubChem BioAssay AID463193 (University of Pittsburgh Molecular Library Screening Center, 2010).
Hit rate of the full screen: of about 190,000 compounds, about 1,900 (1%) were called active. This is one part of a sample in which actives are shown more often than they occur.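 The calls were made as follows: active = percentage of spot-positive cells more than 3 SD above its plate mean, without a fluorescence outlier flag or 80% toxicity; inconclusive = no clear call, values can overlap the other calls; inactive = the rest.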

assay: autophagy modulators in MEF cells, primary screen, imaging, high-content, MEF GFP-LC3 (AID 463193); conditions: MEF GFP-LC3 puncta imaging, at 10 µM; % cells with GFP-LC3 spots: stronger effect = higher value; toxicity: measured here: cell loss, nuclei count;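 as to % cells with GFP-LC3 spots: spot-positive cell cutoff set from DMSO-treated cells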;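 as to toxicity: cell loss after 18 h compound exposure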

SMILES	% cells with GFP-LC3 spots	toxicity [%]
O=C(c1cccc(C(=O)N2CCc3ccccc32)n1)N1CCc2ccccc21	7.33% (inactive)	25.5
CCN(CC)C(=O)CN(c1cccc([N+](=O)[O-])c1)S(=O)(=O)c1ccccc1	0.147% (inactive)	2.32
COc1ccc(CCNC(=O)CCn2c(=O)oc3ccccc32)cc1OC	4.11% (inactive)	-1.63
CN1CCN(CC(=O)Nc2sc3c(c2C#N)CCC(C(C)(C)C)C3)CC1 (stereo unspecified)	41.9% (active)	29.1
Cn1c(C(=O)NCCCN2CCN(c3cccc(Cl)c3)CC2)cc2c(=O)n(C)c3ccccc3c21	6.58% (inactive)	2.89
Cc1c(NC(=O)/C=C/C(=O)O)cccc1[N+](=O)[O-]	8.95% (inactive)	-17.9
NC(=O)c1ccc(CN2CCC(Cc3ccccc3)CC2)cc1	4.13% (inactive)	31.8
CC1=CC(=C(C#N)c2nc3ccccc3s2)C=C(C)N1c1ccc(F)cc1F	27.8% (active)	15.8
O=C(NCCc1c[nH]c2ccccc12)C(=O)NCC1CCCO1 (stereo unspecified)	2.06% (inactive)	4.43
O=C(CCN1C(=O)C2C3C=CC(C3)C2C1=O)Oc1ccc2ccccc2c1 (stereo unspecified)	11.3% (inactive)	19.4
O=C(/C=C/c1cn(-c2ccccc2)nc1-c1ccc2c(c1)OCCO2)NCCCN1CCOCC1	1.77% (inactive)	-8.43
CC1=NN(C(=O)CCCc2ccccc2)C(O)(C(F)(F)F)C1 (stereo unspecified)	4.12% (active)	3.92
CN(C)C(=O)c1nc2ccc(Cl)cn2c1CN1CCN(c2ncccn2)CC1	2.1% (inactive)	-12.9
COc1ccccc1C1CC(=O)n2c(nc(-c3ccccc3)c2-c2ccccc2)S1 (stereo unspecified)	3.32% (inactive)	1.28
Cc1occc1C(=O)N1CCCc2ccccc21	12.6% (inactive)	-3.33
CCOc1ccc(Br)cc1S(=O)(=O)N1CCC(C(=O)O)CC1	6.06% (inactive)	14.1
O=C1Nc2ccccc2C12Nc1ccccc1S2 (stereo unspecified)	6.3% (inactive)	-0.645
Cc1ccc(C2CC(c3cccc(C)c3)n3nc(N)nc3N2)cc1 (stereo unspecified)	4.2% (inactive)	10.4
O=C(OCC(=O)N1CCN(C(=O)c2ccco2)CC1)c1ccccc1Cc1ccccc1	7.07% (inactive)	4.3
COc1cccc(OC)c1C(=O)Nc1ccc(N2CCCCC2)cc1	4.97% (inactive)	0.418
CCOc1cccc(OCCCOc2cccc3cccnc23)c1	3.63% (inactive)	-4.48
Cc1cc(C)c2c(n1)nn1c(N3CCN(c4cccc(Cl)c4)CC3)cc(C)nc21	11.4% (active)	3.85
Clc1cc(-c2ccc(/C=N/n3cnnc3)o2)ccc1Br	8.69% (inactive)	20.9
